From PubChem BioAssay
Ub-GFP proteasome – Ubiquitin-GFP Assay | Ubiquitin-GFP reporter cells, proteasome inhibition, GFP fluorescence; response scale: untreated = 0%, 10 µM MG-132 = 100% | Potency, µM (highest dose often 45.9 µM), most hits filed as activators | 67,000 tested, under 10 active | AID 526, 2006; active = well fitted activation curve with a large enough effect, not every such curve was filed as active; inconclusive = small, poorly fitted or top-dose-only effect, or another doubt; inactive = no such curve, though single readings can be large or run the other way
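U2OS cells stably expressing ubiquitin(G76V)-GFP, seeded overnight in 0.5% FBS medium, were exposed to compounds (qHTS, 46 uM to 2.9 nM) for 4 hr at 37 °C. GFP-positive cells were counted by laser cytometry (488 ex/515 em), normalized between basal and 10 uM MG-132.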
HBB splice mod – qHTS Assay for Modulators of Hemoglobin Beta Chain Splicing. HBB splicing reporter cell assay, activation; EGFP reporter with mutant IVS2-654 intron; response scale: normalised to 500 nM splice-correcting PNA. Potency, µM (highest dose often 46.1 µM), usual class: activators. 65,000 tested, 0.06% active
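HeLa cells stably expressing EGFP interrupted by mutant beta-globin intron 2 (IVS2-654), 500/well in 2% FCS. Treated with compound for 2 days at 37C. Splicing correction scored as total well GFP intensity (488 nm excitation, 500-520 nm emission); 500 nM antisense PNA served as control.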
Tau fil binding – qHTS Assay for Tau Filament Binding. recombinant tau filaments, thioflavin S fluorescence, 15 h; filaments grown with octadecylsulfate alongside compound. Microtubule-associated protein tau (Homo sapiens), P10636. Potency, µM (titrated, usually from 57.1 µM). 71,000 tested, 2% active;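 also: actives lower thioflavin S fluorescence by blocking filaments or displacing dye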
Target sequence (P10636 whole entry, looked up): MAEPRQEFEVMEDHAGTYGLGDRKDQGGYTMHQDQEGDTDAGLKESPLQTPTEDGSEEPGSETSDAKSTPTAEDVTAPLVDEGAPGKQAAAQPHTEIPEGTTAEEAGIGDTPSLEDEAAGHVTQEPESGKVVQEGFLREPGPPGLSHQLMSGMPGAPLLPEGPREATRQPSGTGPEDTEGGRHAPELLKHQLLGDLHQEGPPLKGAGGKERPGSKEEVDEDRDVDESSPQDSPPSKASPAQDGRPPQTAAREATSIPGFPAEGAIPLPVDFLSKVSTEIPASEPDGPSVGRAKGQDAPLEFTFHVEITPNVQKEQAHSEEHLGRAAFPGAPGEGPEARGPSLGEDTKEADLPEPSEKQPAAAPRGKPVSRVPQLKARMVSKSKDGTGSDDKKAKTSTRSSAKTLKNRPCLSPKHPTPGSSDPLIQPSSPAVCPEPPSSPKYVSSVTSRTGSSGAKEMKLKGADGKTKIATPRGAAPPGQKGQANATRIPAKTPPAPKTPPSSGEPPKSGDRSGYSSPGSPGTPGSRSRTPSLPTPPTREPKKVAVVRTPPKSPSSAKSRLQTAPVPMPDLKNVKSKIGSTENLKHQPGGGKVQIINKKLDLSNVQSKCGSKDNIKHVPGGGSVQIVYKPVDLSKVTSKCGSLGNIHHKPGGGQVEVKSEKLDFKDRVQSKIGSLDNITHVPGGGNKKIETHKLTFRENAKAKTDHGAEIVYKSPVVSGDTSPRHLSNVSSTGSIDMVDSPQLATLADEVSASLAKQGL
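ThS-based fibril read: tau 1 uM final, inducer ODS 30 uM final, 37 C for 15 h, ex 450/em 510 nm.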
DNA Pol III inh – qHTS Assay for Inhibitors of DNA Polymerase III Holoenzyme System; reconstituted DNA polymerase III holoenzyme replication, biochemical; Potency, µM (series often up to 57.1 µM); 71,000 tested, 0.25% active; AID 603, 2007
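Reconstituted *E. coli* holoenzyme (0.35 nM Pol III, 1 nM beta, 154 nM SSB, 2 nM primase) was preincubated with compound for 15 min at RT. Synthesis on 1.4 nM ssM13Gori ran 35 min, then was stopped with PicoGreen/EDTA and read as dsDNA fluorescence.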
GFP derepression – qHTS Assay for Epigenetic Modulators | mouse C127i GFP locus derepression, cytometry, 30 h | Potency, µM (doses to about 46.1 µM) | 68,000 tested, 0.09% active
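Murine C127i mammary cells carrying a silenced, stably integrated CMV-driven GFP reporter were treated with compound for 30 hours at 37 C. After PBS washes, GFP-positive cells were counted by laser-scanning microplate cytometry.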
ALOX15 inhib – qHTS Assay for Inhibitors of 15-hLO (15-human lipoxygenase) | Polyunsaturated fatty acid lipoxygenase ALOX15 (Homo sapiens), P16050 | purified 15hLO-1, xylenol orange hydroperoxide absorbance | Potency, µM (top dose mostly 57.1 µM), hits mostly inhibitors | 74,000 tested, 1.4% active | AID 887, 2007; also: nearly all actives have a fitted effect of over 55% in size
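Readout: Fe(III)-xylenol orange absorbance, 573-to-405 nm ratio as reaction progress. Enzyme 40 nM purified human 15hLO-1, substrate 50 uM arachidonic acid, 6 min RT after 15 min compound preincubation; Hepes pH 7.5 buffer with Triton X-100.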
Each line names hits and unclear results; the compound was inactive in the other large screens. The list is not random: actives were taken first. Their share in the collection is about 3.2%. Unless noted, calls follow the shape of the dose curve; as a rule, active = well fitted curve in the direction sought with a large enough effect; inconclusive = small, poorly fitted or top-dose-only effect, or another doubt; inactive = no such curve, though single readings can be large; an effect the other way counts as inactive or inconclusive.

CN1C(=O)CC(N2CCC(c3nc4ccccc4[nH]3)CC2)C1=O (stereo unspecified)	Tau fil binding 20µM (no result: GFP derepression)
O=C(CSc1nnc(-c2ccccc2)o1)N1CCN(c2ccccc2)CC1	Tau fil binding 10µM, ALOX15 inhib inconclusive
CC(C)CN1CCc2nc(-c3ccccc3)c3c(c2CC1)COC(C)C3 (stereo unspecified)	none (no result: Ub-GFP proteasome, Tau fil binding, DNA Pol III inh, GFP derepression)
CN(C)c1ccc(NC(=O)Cn2ncn3c(cc4ccccc43)c2=O)cc1	Tau fil binding 13µM, ALOX15 inhib inconclusive
CC(=O)c1cccc(NC(=O)Cc2cccs2)c1	Tau fil binding 4µM, ALOX15 inhib inconclusive
CCC1(CC)NC(=O)N(CC(=O)Nc2sc3c(c2C(N)=O)CCC3)C1=O	DNA Pol III inh 20µM, ALOX15 inhib inconclusive
O=C(N/N=C\c1ccccc1O)c1ccccc1O	Tau fil binding 32µM, DNA Pol III inh inconclusive (no result: HBB splice mod)
CCOC(=O)N1CCN(c2nc(SC)nc3sc4c(c23)CC(C)(C)OC4)CC1	Tau fil binding 16µM, ALOX15 inhib inconclusive
N#CC1=C(N)SC(N)=C(C#N)C1c1c(Cl)cccc1Cl	ALOX15 inhib inconclusive (no result: HBB splice mod)
CCOc1ccccc1OCC(=O)Nc1ccc(N2CCCCC2)cc1	Tau fil binding 25µM
Cc1cnc(CNc2ncnc3ccc(-c4ccccc4C(F)(F)F)cc23)cn1	none
NC(=O)C1=CN([C@@H]2O[C@@H](COP(=O)(O)OP(=O)(O)OC[C@@H]3O[C@H](n4cnc5c(N)ncnc54)[C@@H](OP(=O)(O)O)[C@@H]3O)[C@H](O)[C@@H]2O)C=CC1	none
COc1cccc(-c2nccc(NCc3ccccc3OC)n2)c1	ALOX15 inhib 25µM
C=Cc1c(C)c2cc3nc(cc4[nH]c(cc5nc(cc1[nH]2)C(C)=C5CCC(=O)O)c(CCC(=O)OC)c4C)[C@@]1(C)C3=CC=C(C(=O)OC)[C@H]1C(=O)OC (tested in a mixture with another compound)	Tau fil binding 1.6µM
CCN(CC)C(=O)CSc1ncnc2c(-c3cccs3)nsc12	Tau fil binding 20µM (no result: HBB splice mod)
C/C(=N\NC(=O)c1ccncc1)c1ccc2ccccc2c1O	HBB splice mod inconclusive
CC1(C)CC[C@]2(C(=O)O)CC[C@]3(C)C(=CC[C@@H]4[C@@]5(C)CC[C@H](O)C(C)(C)[C@@H]5CC[C@@]43C)[C@@H]2C1	Tau fil binding inconclusive (no result: HBB splice mod, ALOX15 inhib)
Nc1nc2c(cnn2CCc2ccccc2)c2nc(-c3ccco3)nn12	ALOX15 inhib 20µM (no result: Ub-GFP proteasome, Tau fil binding, DNA Pol III inh, GFP derepression)
O=C(CC1Oc2ccccc2NC1=O)NCc1ccccc1 (stereo unspecified)	none
N#CC1=C(N)SC2(CCCCC2)SC1c1ccccc1 (stereo unspecified)	Tau fil binding 20µM, ALOX15 inhib 25µM
N#Cc1c(-c2ccco2)cc(-c2cccnc2)nc1N	DNA Pol III inh 32µM, ALOX15 inhib 7.9µM
CCOC(=O)c1cnn2c(C(F)(F)F)cc(-c3ccccc3)nc12	Tau fil binding 13µM
OC[C@@H]1O[C@@H](n2cnc3c(Nc4ccccc4)ncnc32)[C@@H](O)[C@H]1O	none
Cc1ccc(C(=O)c2cc3c(cc2N)OCCO3)cc1	Tau fil binding 13µM
COc1ccc(-c2cc(C(F)(F)F)n3nc(C(=O)Nc4cc(C)on4)cc3n2)cc1OC	Tau fil binding 1.6µM
C/C=C1\CC2C=CC1C2 (stereo unspecified)	none (no result: Ub-GFP proteasome, GFP derepression)
COc1cc(/C=N/NC(=O)c2cc(-c3ccccc3)n[nH]2)cc(OC)c1OC	none (no result: Ub-GFP proteasome, HBB splice mod, Tau fil binding, DNA Pol III inh, GFP derepression)
CC(NC(=O)CC1Nc2ccccc2NC1=O)c1ccccc1 (stereo unspecified)	ALOX15 inhib inconclusive
NCCSC[C@H](N)C(=O)O	none
CCOC(=O)c1sc(NC(=O)CSc2nnc(Cc3ccccc3)o2)c(C#N)c1C	Tau fil binding 20µM, ALOX15 inhib inconclusive
C=CCn1c(=N)c(C(=O)NCCCOC)cc2c(=O)n3cccc(C)c3nc21	ALOX15 inhib 1.3µM
CCOc1ccccc1NC(=O)CC1Nc2cc(C)c(C)cc2NC1=O (stereo unspecified)	Tau fil binding 4µM, ALOX15 inhib inconclusive
Cc1onc(-c2ccccc2)c1C(=O)OCC(=O)Nc1ccc2c(c1)OCO2	none
OC[C@@H]1O[C@@H](n2cnc3c(SCc4ccccc4)ncnc32)[C@@H](O)[C@H]1O	none
Cc1nc2ccccc2c2oc(C(=O)N3CCc4ccccc4C3)cc12	ALOX15 inhib 20µM
NCCCCCCCCCCNS(=O)(=O)c1cccc2c(Cl)cccc12	ALOX15 inhib inconclusive (no result: HBB splice mod)
COc1ccccc1-c1nccc(NCc2cnc(C)cn2)n1	ALOX15 inhib 16µM
CCCCCCCC/C=C\CCCCCCCC(=O)NCCc1ccc(O)c(O)c1	ALOX15 inhib 4µM
CCc1c(C)sc(NC(=O)CC#N)c1C#N	Tau fil binding 13µM
CN(C)CN1CSC(=S)N(CN(C)C)C1	ALOX15 inhib inconclusive
Cc1ccc(C2C(C#N)=C(N)SC(N)=C2C#N)o1	ALOX15 inhib 6.3µM
COC(=O)/C(C#N)=C1/SC=C(C)N1c1ccccc1	none (no result: Ub-GFP proteasome, HBB splice mod, Tau fil binding, DNA Pol III inh, ALOX15 inhib)
CN(C)CCCN1c2ccc3ccccc3c2Sc2cccc(Cl)c21	Tau fil binding inconclusive
Cc1cc(C)c2cc(CN(Cc3ccc4c(c3)OCO4)Cc3nnnn3Cc3ccco3)c(=O)[nH]c2c1	ALOX15 inhib 10µM (no result: HBB splice mod)
FC(F)C(F)(F)C(F)(F)C(F)(F)c1cc(-c2ccccc2)n[nH]1	Tau fil binding 10µM, ALOX15 inhib inconclusive
O=c1[nH]c(=O)n([C@H]2C[C@H](O)[C@H](CO)O2)cc1/C=C\Br	none
OC[C@H](CCc1c[nH]c2ccccc12)c1c[nH]c2ccccc12	ALOX15 inhib 3.2µM
CN1c2ccccc2C(C)(C)C12C=Cc1cc(O)ccc1O2 (stereo unspecified)	Tau fil binding 25µM, GFP derepression inconclusive, ALOX15 inhib inconclusive
C[C@H]1C[C@H]2[C@H]3CCC4=CC(=O)C=C[C@@]4(C)[C@]3(F)[C@H](O)C[C@]2(C)[C@@]1(O)C(=O)COP(=O)(O)O	none
CCOC(=O)c1sc(NC(=O)CSc2n[nH]c(-c3ccccc3)n2)c(C#N)c1C	Tau fil binding inconclusive, ALOX15 inhib 13µM
COc1ccccc1N1CCN(S(=O)(=O)c2cccc3nsnc23)CC1	none
O=[N+]([O-])c1ccc(C2=Nn3c(nnc3-c3ccc(Cl)cc3)SC2)o1	Tau fil binding inconclusive
COc1cc(N=c2ssnc2Cl)cc(OC)c1OC	ALOX15 inhib 3.2µM
CCOc1ccccc1NC(=O)CC1Nc2ccccc2NC1=O (stereo unspecified)	none
CC(N=Cc1cccc(O)c1O)c1ccccc1 (stereo unspecified)	Tau fil binding 13µM, ALOX15 inhib 13µM
CN1CCN(C(=O)CSc2nc(-c3cccs3)cc(-c3cccs3)c2C#N)CC1	Tau fil binding 7.9µM, ALOX15 inhib 16µM
O=C(Nc1cccc2cccnc12)[C@@H]1[C@@H](C(=O)O)[C@H]2CC[C@@H]1O2	none
Cn1c(=O)oc2cc(S(=O)(=O)Nc3ccc4c(c3)OCO4)ccc21	Tau fil binding 20µM
